Shn3 3UTR inh = reduction of Shn3 3'UTR firefly luciferase signal, primary screen, Schnurri-3 inhibitor project, cell-based, Clone20 osteoblasts, set 2; AID 588674, 2011; Clone20 osteoblast Shn3 3'UTR firefly luciferase, 24 h; inhibition, % at 12.5 µM; 360,000 tested, 0.52% active;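 active means mean inhibition of at least 75% with every replicate also reaching 75%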;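 further: 0% = median of neutral control wells and 100% = pilot-screen positive control compound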
697 NFkB inh = inhibitors of PMA/ionomycin-induced NF-kB reporter, 697 cells, primary screen, B-cell NF-kB inhibitor project, cell-based, luminescence, uHTS; 697 B-cell NF-kB luciferase reporter, 16 h; inhibition, % at 4 µM; 330,000 tested, 0.33% active; AID 435022, 2010; in the data active means inhibition above about 35%
Gli-Sufu antag = Gli-Sufu pathway antagonists, primary screen, luciferase luminescence, Sufu-KO-LIGHT cells, uHTS; inhibition, % at 5 µM; AID 588413, 2011; 340,000 tested, 0.74% active; Sufu-KO-LIGHT fibroblasts, Gli luciferase reporter luminescence;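 active means inhibition above about 55%, limit read from the data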;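 further: 0% = DMSO-treated cells and 100% = wells with medium but no cells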
TAG inh = inhibitors of triacylglycerol accumulation, primary screen, cell-based, uHTS, fluorescence, H9c2; 230,000 tested, 0.66% active; inhibition, % at 12.5 µM; AID 651582, 2012; H9c2 cells, Nile Red lipid (TAG) fluorescence; cells loaded with 200 µM oleic acid;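 active means pattern-corrected inhibition of lipid staining of at least 50% with the nuclear-stain viability signal not falling by more than 50%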;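 further: 0% = DMSO wells and 100% = triacsin C control wells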
aSyn 5UTR inh = MLPCN primary screen, SNCA 5' untranslated region; alpha-synuclein 5'UTR reporter, inhibitor activity; inhibition, % (tested at 7.5 µM); 300,000 tested, 0.82% active; in the data active means inhibition above about 60%;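 further: H4 neuroglioblastoma cells stably carrying SNCA 5'UTR luciferase fusion; 0% = DMSO wells and 100% = positive control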
Jurkat NFkB inh = inhibitors of induced NF-kB luciferase reporter, primary screen, TCR NF-kB activation inhibitor project, cell-based, luminescence, uHTS; Jurkat, PMA/ionomycin-induced NF-kB luciferase reporter; inhibition, % at 4 µM; 330,000 tested, 0.53% active; in the data active means inhibition above about 50%
* hit, by the source's call; . = no result given. Sampled rows, rich in hits. Any-hit rate of the full collection: about 2.3%.

SMILES	Shn3 3UTR inh	697 NFkB inh	Gli-Sufu antag	TAG inh	aSyn 5UTR inh	Jurkat NFkB inh
O=P(c1ccccc1)(c1ccccc1)N1CCCCC1	61.2	12.3	6.2	.	-9.2	-9.8
COC(=O)C1=C(C(=O)OC)SC2(S1)C(C(=O)OC)=C(C(=O)OC)Sc1c2ssc1=O	97.6*	.	22.6	126.9	.	.
CN1CCN(c2ccc([N+](=O)[O-])c3no[n+]([O-])c23)CC1	96.6*	.	65.5*	.	97.8*	.
Nc1ncnc2c1ncn2[C@@H]1O[C@H](COP(=O)(O)CP(=O)(O)O)[C@@H](O)[C@H]1O	-18.5	.	4.6	-8.1	.	.
O=c1[nH]c2ccccc2n1C1CCN(C(CCc2ccccc2)c2nnnn2Cc2ccccc2)CC1 (stereo unspecified)	84.5*	.	.	.	.	.
CCCCCn1c(=O)c(C(=O)Nc2cnccn2)c(O)c2ccccc21	81.6	-16.1	63.3*	-13.6	98.1*	9.5
O=C1NC(=O)N(c2cccc(F)c2)C(=O)/C1=C/c1ccc(N2CCOCC2)cc1	16.2	-2.4	-0.6	-1.5	15.5	-4.6
C=CCn1c(O)c(C(C)=NCCC(c2ccccc2)c2ccccc2)c(=O)[nH]c1=O	-2.0	-4.7	16.0	.	-2.2	-14.0
COc1cccc2c1O[C@H]1C(=O)CC[C@H]3CN(C)CCC231 (stereo partly specified)	89.4*	3.5	-4.5	-2.9	-0.2	16.2
Cc1ccc(Cn2nc(C(=O)Nc3ccc(Br)cc3)cc2C)cc1	14.4	23.3	-3.8	.	23.2	48.9
O=C1C(=O)c2ccccc2-c2ccccc21	117.2*	15.4	21.6	120.0	118.9*	34.4
CCN1CCN(C(=O)COc2ccc(S(=O)(=O)NC(C)C)cc2)CC1	6.3	19.3	-3.0	.	15.4	-5.7
CC(=O)O[C@@H]1/C=C/[C@](C)(O)C[C@@H](C)C/C=C/[C@H]2[C@H](O)C(C)=C(C)[C@H]3[C@H](Cc4ccccc4)NC(=O)[C@@]123	.	29.1	22.9	.	116.7*	-5.7
CCCCn1c(=O)c(C(=O)Nc2ccccc2S(N)(=O)=O)c(O)c2ccccc21	-34.6	-15.4	-1.9	.	-41.2	-9.8
COC(=O)C1=C(c2ccc3ccccc3c2)C[C@@H]2CC[C@H]1N2C(=O)NCC1CC1	88.8*	2.0	6.3	-31.0	.	7.8
CN(C)c1ccc(/C=C/[N+](=O)[O-])cc1	-14.9	2.8	-33.3	3.8	-73.9	-32.0
CCOP(=O)(OCC)C(C)(C)NC(=O)C(Cl)(Cl)Cl	-4.1	0.5	-18.9	8.1	10.0	21.7
CCCCCn1c(=O)c(C(=O)Nc2ccccc2S(N)(=O)=O)c(O)c2ccccc21	51.1	-11.5	13.9	7.2	68.8*	5.7
COc1cc(CN2CCN(c3cc(C)ccc3C)CC2)ccc1O	34.1	-22.5	14.8	.	-22.7	-3.5
Cc1ncc([N+](=O)[O-])n1CCOc1nonc1N	16.5	12.9	2.1	4.4	-4.6	5.4
Cc1cc(C=C2C(=O)N(C)C(=S)N(C)C2=O)c(C)n1C1CCCCC1	-3.9	11.9	1.6	10.9	2.8	5.7
O=c1[nH]c(=O)n(-c2cccc3ccccc23)c(O)c1/C=N/N1CCCCCC1	-7.5	13.2	-0.5	1.2	-12.8	-2.8
COc1ccccc1CCNCc1ccc(OC)c(OC)c1OC	12.0	11.2	18.8	-4.3	16.2	-3.0
C=C1C(C)C2C(Cc3ccccc3)NC(=O)C23C(OC(C)=O)C=CC(C)(O)CC(C)CC=CC3C1O (stereo unspecified)	36.8	.	29.9	98.1*	.	.
CC12CC[C@H]3[C@@H](CCC4(O)C[C@H](O)CCC34/C=N/NC(=O)c3ccccc3[N+](=O)[O-])C1(O)CCC2C1=CC(=O)OC1 (stereo partly specified)	0.6	-73.8	14.3	.	117.3*	-4.5
CC(C)[C@]12O[C@H]1[C@@H]1O[C@]13[C@]1(O[C@H]1C[C@H]1C4=C(CC[C@@]13C)C(=O)OC4)[C@@H]2O	.	.	.	.	124.0*	.
O=c1[nH]c2ccccc2n1C1CCN(C(c2cccs2)c2nnnn2Cc2ccccc2)CC1 (stereo unspecified)	84.7*	.	.	.	.	.

Screens as filed in PubChem.
